Activity calls are given as the source filed them.
Assays:
[1] = system: PRMT1 (protein arginine N-methyltransferase 1); test: PRMT1 binders on small-molecule microarrays, primary screen, biochemical, small-molecule microarray, 635 nm fluorescence (AID 1088); settings: small-molecule microarray binding, higher = more signal;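 also: binding of Prmt1 protein to compounds spotted on small-molecule microarray slides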
[2] = yeast growth modulation, basal conditions, primary screen, YJM789 clinical isolate, OD600, 24 h (AID 1089);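 also: growth of clinical yeast isolate S. cerevisiae YJM 789 seeded 1000 cells per well; test concentration not given here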; settings: S. cerevisiae YJM789 growth, higher = more signal, called active from +8 up or from −8 down
[3] = fission yeast growth modulation, primary screen, strain 972, OD600, 24 h, no modulator (AID 1090);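 also: basal condition with compound alone and no growth modifier present; test concentration not given here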; settings: S. pombe 972 growth, higher = more signal, called active from +8 up or from −8 down
[4] = S. cerevisiae growth modulation with rapamycin, primary screen, strain BY4716, OD600, 96 h (AID 1091); settings: higher = more signal, called active from +8 up or from −8 down; also: test concentration not given here
[5] = biological target: Torsin-1A-interacting protein 2 (Homo sapiens) (UniProt Q8NFQ8); test: LULL1 binders on small-molecule microarray, primary screen, cell lysate, human LULL1 lysate, 635/667 nm fluorescence (AID 1092); settings: hLULL1 lysate binding, 635 nm fluorescence, higher = more signal;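 also: probe is lysate of COS7 cells overexpressing human LULL1; score merges per-feature 667 nm fluorescence with signal-to-noise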
[6] = E. coli growth modulation, two-sided OD650, primary screen, E. coli filamentation project, strain DRC41, 24 h (AID 1093); settings: OD650, 24 h, higher = more signal, called active from +8 up or from −8 down;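 also: MC1000 strain lacking acrAB efflux and sulA so SOS filamentation is blocked; test concentration not given here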
[7] = small-molecule microarray binders of probe aLefty2, primary screen, biochemical, biotinylated probe, 635/667 nm fluorescence (AID 1094); settings: higher = more signal;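 also: score merges spot fluorescence near 667 nm with spot signal-to-noise ratio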
[8] = system: Noggin (protein binding on small-molecule microarray); test: Noggin binders on small-molecule microarray, primary screen, biochemical, 635/667 nm fluorescence (AID 1095); settings: 635 nm fluorescence, higher = more signal;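 also: score merges 667 nm feature fluorescence with signal to noise over triplicate slides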
[9] = biological target: Neurogenic locus notch homolog protein 3 (Homo sapiens) (UniProt Q9UM47); test: NOTCH3 binders on small-molecule microarray, primary screen, biochemical, 635/667 nm fluorescence (AID 1096); settings: NOTCH3 binding, 635 nm fluorescence, higher = more signal
[10] = small-molecule microarray binders of probe aEGFR, primary screen, biochemical, biotinylated probe, 635/667 nm fluorescence (AID 1097); settings: higher = more signal;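 also: probe is a biotinylated anti-EGFR antibody binding compounds printed on slides; score combines fluorescence near 667 nm and signal to noise of each spot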

Chain of Neurogenic locus notch homolog protein 3 (Homo sapiens) (Q9UM47 whole entry, looked up): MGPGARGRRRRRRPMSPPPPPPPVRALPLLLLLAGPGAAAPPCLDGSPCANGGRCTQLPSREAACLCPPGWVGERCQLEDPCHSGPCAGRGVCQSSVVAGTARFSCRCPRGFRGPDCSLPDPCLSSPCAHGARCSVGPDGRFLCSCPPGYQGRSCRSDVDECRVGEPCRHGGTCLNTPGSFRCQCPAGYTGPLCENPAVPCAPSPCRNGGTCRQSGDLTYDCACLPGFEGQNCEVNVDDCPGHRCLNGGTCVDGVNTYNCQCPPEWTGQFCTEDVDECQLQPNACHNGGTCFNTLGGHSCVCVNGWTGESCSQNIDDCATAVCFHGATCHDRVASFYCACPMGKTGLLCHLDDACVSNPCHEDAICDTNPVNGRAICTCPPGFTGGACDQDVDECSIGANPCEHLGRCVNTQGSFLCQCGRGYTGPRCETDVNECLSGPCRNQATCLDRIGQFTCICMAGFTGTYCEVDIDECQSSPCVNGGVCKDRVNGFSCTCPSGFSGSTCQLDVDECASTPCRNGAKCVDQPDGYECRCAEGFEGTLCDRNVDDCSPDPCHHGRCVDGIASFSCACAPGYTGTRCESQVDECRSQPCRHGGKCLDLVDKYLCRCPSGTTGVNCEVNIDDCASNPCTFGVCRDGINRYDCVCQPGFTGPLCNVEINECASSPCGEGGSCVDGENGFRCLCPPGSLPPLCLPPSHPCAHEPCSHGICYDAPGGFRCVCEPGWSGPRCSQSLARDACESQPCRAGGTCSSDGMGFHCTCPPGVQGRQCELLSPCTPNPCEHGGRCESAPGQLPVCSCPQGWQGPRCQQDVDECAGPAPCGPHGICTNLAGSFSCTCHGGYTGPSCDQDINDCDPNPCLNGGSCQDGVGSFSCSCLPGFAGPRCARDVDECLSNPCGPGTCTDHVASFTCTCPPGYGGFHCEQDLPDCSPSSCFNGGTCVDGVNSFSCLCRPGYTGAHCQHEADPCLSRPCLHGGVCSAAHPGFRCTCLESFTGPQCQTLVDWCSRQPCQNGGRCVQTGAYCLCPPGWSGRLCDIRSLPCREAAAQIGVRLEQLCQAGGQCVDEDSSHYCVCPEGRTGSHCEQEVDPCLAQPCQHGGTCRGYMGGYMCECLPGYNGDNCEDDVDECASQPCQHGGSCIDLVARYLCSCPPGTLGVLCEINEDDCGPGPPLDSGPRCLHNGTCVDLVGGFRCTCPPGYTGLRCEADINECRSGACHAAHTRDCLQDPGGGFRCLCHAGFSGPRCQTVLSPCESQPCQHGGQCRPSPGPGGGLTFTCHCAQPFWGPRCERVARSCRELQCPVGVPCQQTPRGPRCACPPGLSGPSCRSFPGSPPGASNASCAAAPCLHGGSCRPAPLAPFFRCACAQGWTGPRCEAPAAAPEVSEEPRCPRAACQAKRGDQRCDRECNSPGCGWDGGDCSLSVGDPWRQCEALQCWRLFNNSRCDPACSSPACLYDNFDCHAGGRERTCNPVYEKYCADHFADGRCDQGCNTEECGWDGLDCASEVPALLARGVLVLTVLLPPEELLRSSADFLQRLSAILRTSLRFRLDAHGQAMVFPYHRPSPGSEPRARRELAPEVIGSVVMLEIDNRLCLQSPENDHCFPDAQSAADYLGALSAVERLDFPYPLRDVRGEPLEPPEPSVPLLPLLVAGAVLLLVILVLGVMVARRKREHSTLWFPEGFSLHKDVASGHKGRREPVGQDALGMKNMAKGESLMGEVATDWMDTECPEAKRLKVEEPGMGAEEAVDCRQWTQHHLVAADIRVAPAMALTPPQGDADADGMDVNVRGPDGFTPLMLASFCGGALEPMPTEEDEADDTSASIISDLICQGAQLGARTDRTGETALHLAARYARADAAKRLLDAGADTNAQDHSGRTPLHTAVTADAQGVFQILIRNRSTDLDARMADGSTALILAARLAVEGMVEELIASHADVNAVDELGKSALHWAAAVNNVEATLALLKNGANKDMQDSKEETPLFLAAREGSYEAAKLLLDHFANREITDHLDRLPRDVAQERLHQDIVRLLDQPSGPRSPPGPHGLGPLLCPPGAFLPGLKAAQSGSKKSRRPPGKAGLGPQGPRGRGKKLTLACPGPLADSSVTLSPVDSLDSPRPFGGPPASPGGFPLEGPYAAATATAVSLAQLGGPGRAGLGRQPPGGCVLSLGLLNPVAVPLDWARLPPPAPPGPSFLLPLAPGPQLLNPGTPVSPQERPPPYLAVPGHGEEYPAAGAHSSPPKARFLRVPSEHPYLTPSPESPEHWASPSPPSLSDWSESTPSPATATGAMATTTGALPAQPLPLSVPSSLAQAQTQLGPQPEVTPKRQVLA
Chain of Torsin-1A-interacting protein 2 (Homo sapiens) (Q8NFQ8 whole entry, looked up): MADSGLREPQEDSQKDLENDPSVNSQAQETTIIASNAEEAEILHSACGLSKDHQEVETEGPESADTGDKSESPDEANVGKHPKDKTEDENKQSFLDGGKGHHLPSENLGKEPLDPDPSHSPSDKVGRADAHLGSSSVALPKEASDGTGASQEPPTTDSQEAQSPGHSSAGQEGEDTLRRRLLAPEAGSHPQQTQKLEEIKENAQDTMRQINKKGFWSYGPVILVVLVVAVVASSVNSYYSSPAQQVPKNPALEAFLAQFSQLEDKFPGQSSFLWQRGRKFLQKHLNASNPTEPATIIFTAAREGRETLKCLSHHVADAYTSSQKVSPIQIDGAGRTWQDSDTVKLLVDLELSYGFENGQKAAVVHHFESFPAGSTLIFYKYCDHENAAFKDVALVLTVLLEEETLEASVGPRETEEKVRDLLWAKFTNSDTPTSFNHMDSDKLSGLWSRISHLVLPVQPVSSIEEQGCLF

SMILES	composite z-score [1]	z-score [2]	z-score [3]	z-score [4]	composite z-score [5]	z-score [6]	composite z-score [7]	composite z-score [8]	composite z-score [9]	composite z-score [10]
O=C(CS)NCCCCCNC(=O)[C@@H]1C[C@@H]2C(=O)NCC(=O)N2[C@@H]1c1cccc(OCCO)c1	0.701	-5.72 (inactive)	-0.31 (inactive)	-0.485 (inactive)	2.92	2.71 (inactive)	-0.0823	0.271	0.328	-0.0466
O=C1NC(=O)C2C1C=CC(C(O)c1ccc(-c3ccccc3)s1)N2Nc1ccc(Cl)cc1Cl (stereo not given)	0.193	-0.863 (inactive)	-1.76 (inactive)	1.58 (inactive)	3.07	-1.25 (inactive)	0.214	0.23	0.983	-0.106
COCCOC(=O)N1C(=O)[C@@]2(c3cc(C#CCCO)ccc31)[C@H](c1ccc(O)cc1)N1[C@H](c3ccccc3)[C@H](c3ccccc3)OC(=O)[C@H]1[C@@H]2C(=O)N1CCN(c2ncccn2)CC1	1.53	0.356 (inactive)	0.686 (inactive)	1.6 (inactive)	3.17	0.531 (inactive)	0.837	1.58	1.01	-0.283
NCCCCCNC(=O)[C@H]1C[C@H]2C(=O)N[C@@H](Cc3ccccc3)C(=O)N2[C@H]1c1cccc(OCCO)c1	0.788	0.693 (inactive)	-1.42 (inactive)	-0.763 (inactive)	1.6	0.631 (inactive)	0.662	-0.0079	0.478	0.0115
COC(=O)[C@@]1(CCC(=O)OC(C)(C)C)N=C(c2ccc(OCCCO)cc2)O[C@H]1c1ccccc1	0.899	-0.144 (inactive)	-2.78 (inactive)	3.15 (inactive)	1.29	-2.76 (inactive)	0.0478	-0.105	0.194	-0.125
CO[C@H]1O[C@H](CO)[C@@H](OC(=O)Nc2ccccc2-c2ccccc2)[C@H](OC(=O)Nc2ccccc2-c2ccccc2)[C@@H]1OC(=O)Nc1ccccc1-c1ccccc1	1.54	1.95 (inactive)	0.181 (inactive)	7.28 (inactive)	2.96	1.59 (inactive)	-0.0569	0.761	1.08	-0.0757
CCCC1(C(=O)OC)C=C2C(=C(c3ccccc3)C(=O)C2C)CN1 (stereo not given)	-0.406	0.283 (inactive)	0.312 (inactive)	0.763 (inactive)	1.64	-0.375 (inactive)	0.248	-0.533	0.0144	0.0384
CO[C@H]1O[C@H](CO)[C@@H](OC(=O)Nc2ccc(Oc3ccccc3)cc2)[C@H](OC(=O)Nc2ccc3c(c2)OCO3)[C@@H]1OC(=O)Nc1ccc2c(c1)OCO2	1.53	2.21 (inactive)	1.22 (inactive)	8.57 (active)	3.04	1.36 (inactive)	0.237	0.866	1.07	0.367
O=C1N(CCS(=O)(=O)c2ccccc2)c2ccccc2[C@@H]2OC(c3ccc(OCCCO)cc3)=N[C@]12Cc1ccccc1	1.56	-2.18 (inactive)	-2.2 (inactive)	3.02 (inactive)	2.45	0.736 (inactive)	-0.0248	1.59	1.12	-0.0435
C=CC[C@@]1(C(=O)N2CCCCC2)N=C(c2ccc(OCCCO)cc2)O[C@@H]1c1ccccc1N=[N+]=[N-]	1.54	-0.989 (inactive)	-0.577 (inactive)	1.13 (inactive)	3.23	1.07 (inactive)	0.286	0.564	1.13	0.14
O=C(CS)NCCCCCNC(=O)[C@H]1C[C@H]2C(=O)NCC(=O)N2[C@H]1c1cccc(OCCO)c1	0.151	-0.881 (inactive)	0.145 (inactive)	-0.336 (inactive)	0.556	0.663 (inactive)	-0.0778	0.262	-0.154	-0.0987
Cc1ccc(S[C@]2(C(=O)O)CC(=O)N(C(C)C)[C@@H]2c2ccc(CO)cc2)cc1	1.21	-1.54 (inactive)	-0.916 (inactive)	-0.963 (inactive)	-0.634	1.66 (inactive)	-0.0719	0.306	-0.229	-0.134
O=C(CS)NCCCCCNC(=O)[C@H]1C[C@H]2C(=O)NCC(=O)N2[C@H]1c1ccc(O)cc1	-0.313	-2.76 (inactive)	1.02 (inactive)	-1.11 (inactive)	-1.29	0.77 (inactive)	-0.179	-0.177	-0.905	-0.132
CC(C)Cc1ccc(CN2CC[C@@H](N)C2)cc1	-1.05	-1.18 (inactive)	-21.4 (active)	-4.81 (inactive)	-1.26	-4.43 (inactive)	-0.119	-0.707	-0.462	-0.336
[N-]=[N+]=NCc1ccccc1[C@@H]1OC(c2ccc(OCCCO)cc2)=N[C@]1(CCS(=O)(=O)c1ccccc1)C(N)=O	1.56	1.16 (inactive)	-1.17 (inactive)	-0.325 (inactive)	3.51	0.901 (inactive)	0.308	0.888	1.08	0.388
C=C(CCCC)/C(=C/C[C@@H](OC(C)=O)c1cccc(OCCO)c1)c1cnc2ccccc2c1	1.29	0.0358 (inactive)	-0.328 (inactive)	0.142 (inactive)	0.268	1.24 (inactive)	-0.194	1.73	0.86	-0.0828
Cc1ccc(C2C3C(=O)CC4C(=O)N(c5ccccc5)C(=O)C4C3CN2S(=O)(=O)c2ccc(C)cc2)cc1 (stereo not given)	1.32	0.799 (inactive)	0.499 (inactive)	1.45 (inactive)	2.93	0.0125 (inactive)	0.571	0.0835	1.12	0.786
COCCOC(=O)N1C(=O)[C@@]2(c3cc(C#CCCO)ccc31)[C@H](c1ccc(OCCO)cc1)N1[C@H](c3ccccc3)[C@H](c3ccccc3)OC(=O)[C@H]1[C@@H]2C(N)=O	1.54	2.66 (inactive)	0.245 (inactive)	6.06 (inactive)	2.78	0.719 (inactive)	-0.0383	0.626	1.08	-0.0436
CN(C)CCCCCCNC(=O)[C@@H]1C[C@@H]2C(=O)N[C@@H](CCCC[N+](C)(C)C)C(=O)N2[C@@H]1c1ccc(O)cc1	0.821	-0.581 (inactive)	-0.689 (inactive)	-0.414 (inactive)	0.219	-0.227 (inactive)	-0.0907	0.576	0.0475	-0.221
O=C1NC(=O)C2C1C=CC(C(O)C=Cc1ccc([N+](=O)[O-])cc1)N2Nc1ccc(Cl)cc1Cl (stereo not given)	0.782	-0.17 (inactive)	-1.23 (inactive)	-0.103 (inactive)	2.47	-2.27 (inactive)	0.729	-0.518	1.11	0.285
COc1cc(CO)cc(I)c1O[C@H]1C=C(C(=O)NCCO)C[C@@H](NC[C@@H]2CCCO2)[C@@H]1O	1.35	-0.396 (inactive)	-0.424 (inactive)	-0.0698 (inactive)	1.91	1.6 (inactive)	-0.17	1.26	0.554	-0.0033
COc1ccc([C@H]2C[C@H]3C(I)=C[C@@H]2C(=O)[C@]32CO2)cc1	-0.639	-1.61 (inactive)	-15.3 (active)	-1.79 (inactive)	-0.83	1.6 (inactive)	-0.161	0.387	0.816	-0.135
NC(=O)[C@@H]1[C@H]2C(=O)O[C@H](c3ccccc3)[C@H](c3ccccc3)N2[C@H](c2ccc(O)cc2)[C@@]12C(=O)Nc1ccc(C#CC3=CCCCC3)cc12	1.55	1.98 (inactive)	1.4 (inactive)	2.74 (inactive)	3.22	-0.716 (inactive)	-0.21	0.87	1.11	-0.176
CN(C)CCCC[C@@H]1NC(=O)[C@H]2C[C@@H](C(=O)NCCCCCN)[C@@H](c3cccc(OCCO)c3)N2C1=O	1.54	-0.717 (inactive)	-5.79 (inactive)	-0.503 (inactive)	2.26	1.04 (inactive)	0.801	1.38	0.339	0.374
COC(=O)[C@@]1(Cc2ccc(F)cc2)[C@H]2c3cc(C(=O)N(C)C)n(Cc4ccc(C)o4)c3C[C@H]2CN1C(=O)c1ccccc1	0.323	-0.319 (inactive)	-7.9 (inactive)	0.792 (inactive)	3.05	-0.386 (inactive)	1.26	-0.386	-0.124	0.763
CCCCN1CC=CC23O[C@@H]4C=CCCOC(=O)C4[C@H]2C(=O)N(CCCCCO)[C@@H]3C1=O (stereo not given in full)	-0.726	-0.494 (inactive)	0.0411 (inactive)	0.025 (inactive)	0.905	-0.0111 (inactive)	-0.168	-0.548	-0.73	-0.0987
CCCNC(=O)[C@@H]1c2ccccc2C(=O)N(Cc2ccccc2OC)[C@H]1c1ccc(CO)cc1	0.286	0.105 (inactive)	-0.19 (inactive)	0.353 (inactive)	3.06	0.387 (inactive)	-0.139	0.986	1.11	-0.142
CCCC=C(CCC)[C@@H](NC(=O)OCC(C)C)c1ccccc1	0.934	0.69 (inactive)	-0.623 (inactive)	1.94 (inactive)	2.01	-1.68 (inactive)	0.678	1.11	1.12	0.548
CCCC[C@@H]1C[C@H]1[C@@H](NC(=O)c1cccnc1)c1ccc(Cl)cc1	-2.81	-25 (active)	-15.4 (active)	0.887 (inactive)	0.208	-3.26 (inactive)	-0.165	-2.93	-2.46	-0.428
CC(C)OC(=O)C=C1C[C@@H](c2cccc(Cl)c2)O[C@@H](c2cccc(Cl)c2)O1	-0.341	-0.338 (inactive)	-5.58 (inactive)	-0.764 (inactive)	1.99	-0.391 (inactive)	-0.0009	-0.225	-0.735	-0.13

Source: PubChem BioAssay
